# Assay results: the supplement of paper PMC8728848
# Many of the other results were omitted from the sample, so the strongest signals are more common in it than they were.
# What was measured:
# Test in all cases: glycan array binding signal (z-score within array); higher = stronger binding
# Conditions in all cases: glycan notation: IUPAC condensed, linker removed
# [1] = molecular target: Gal(b1-4)GlcNAc(b1-3)[Gal(b1-4)GlcNAc(b1-6)]Gal(b1-4)GlcNAc
# Procedure, shortened: (§1)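 Arrays were curated from the Consortium for Functional Glycomics database, 3228 in total, and kept only where the protein sequence was available. Binding is expressed as a within-array Z-score. This score was averaged across arrays of the same protein sequence at different concentrations or buffers and across linkers, and negative values can be read as non-binding.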
# [2] = molecular target: Gal3S(b1-4)[Fuc(a1-3)]Glc6S
# Procedure, shortened: as §1
# [3] = molecular target: GalNAc(b1-4)GlcNAc(b1-2)Man(a1-3)[GalNAc(b1-4)GlcNAc(b1-2)Man(a1-6)]Man(b1-4)GlcNAc(b1-4)GlcNAc
# Procedure, shortened: as §1
# [4] = molecular target: GlcNAc(a1-4)Gal(b1-4)GlcNAc
# Procedure, shortened: as §1
# [5] = molecular target: GlcNAc(b1-2)[GlcNAc(b1-4)]Man(a1-3)[GlcNAc(b1-2)Man(a1-6)]Man(b1-4)GlcNAc(b1-4)GlcNAc
# Procedure, shortened: as §1
# [6] = molecular target: GlcNAc(b1-3)Gal(b1-4)GlcNAc(b1-3)Gal(b1-4)GlcNAc(b1-3)Gal(b1-4)GlcNAc(b1-3)Gal(b1-4)GlcNAc(b1-2)[GlcNAc(b1-3)Gal(b1-4)GlcNAc(b1-3)Gal(b1-4)GlcNAc(b1-3)Gal(b1-4)GlcNAc(b1-3)Gal(b1-4)GlcNAc(b1-6)]Man(a1-6)[GlcNAc(b1-3)Gal(b1-4)GlcNAc(b1-3)Gal(b1-4)GlcNAc(b1-3)Gal(b1-4)GlcNAc(b1-3)Gal(b1-4)GlcNAc(b1-2)Man(a1-3)]Man(b1-4)GlcNAc(b1-4)[Fuc(a1-6)]GlcNAc
# Procedure, shortened: as §1
# GlcNAc(b1-3)GalNAc = molecular target: GlcNAc(b1-3)GalNAc
# Procedure, shortened: as §1
# [7] = molecular target: GlcNAc(b1-3)[GlcNAc(b1-4)][GlcNAc(b1-6)]GlcNAc
# Procedure, shortened: as §1
# [8] = molecular target: GlcNAc(b1-3)[GlcNAc(b1-6)]GalNAc
# Procedure, shortened: as §1
# Kdn(a2-3)Gal(b1-4)Glc = molecular target: Kdn(a2-3)Gal(b1-4)Glc
# Procedure, shortened: as §1
# MurNAc(b1-4)GlcNAc = molecular target: MurNAc(b1-4)GlcNAc
# Procedure, shortened: as §1
# [9] = molecular target: Neu5Ac(a2-3)Gal(b1-3)GalNAc
# Procedure, shortened: as §1
# [10] = molecular target: Neu5Ac(a2-3)Gal(b1-3)GalNAc(b1-4)[Neu5Ac(a2-3)]Gal(b1-4)Glc
# Procedure, shortened: as §1
# [11] = molecular target: Neu5Ac(a2-3)Gal(b1-3)GlcNAc(b1-2)Man(a1-3)[Neu5Ac(a2-3)Gal(b1-3)GlcNAc(b1-2)Man(a1-6)]Man(b1-4)GlcNAc(b1-4)GlcNAc
# Procedure, shortened: as §1
# [12] = molecular target: Neu5Ac(a2-3)Gal(b1-3)GlcNAc(b1-2)[Neu5Ac(a2-3)Gal(b1-3)GlcNAc(b1-4)]Man(a1-6)[Neu5Ac(a2-3)Gal(b1-3)GlcNAc(b1-2)Man(a1-3)]Man(b1-4)GlcNAc(b1-4)GlcNAc
# Procedure, shortened: as §1
# [13] = molecular target: Neu5Ac(a2-3)Gal(b1-3)GlcNAc6S
# Procedure, shortened: as §1
# [14] = molecular target: Neu5Ac(a2-3)Gal(b1-3)[Fuc(a1-4)]GlcNAc
# Procedure, shortened: as §1
# [15] = molecular target: Neu5Ac(a2-3)Gal(b1-3)[Fuc(a1-4)]GlcNAc(b1-3)Gal(b1-4)[Fuc(a1-3)]GlcNAc
# Procedure, shortened: as §1
# [16] = molecular target: Neu5Ac(a2-3)Gal(b1-4)GlcNAc(b1-3)Gal(b1-4)GlcNAc(b1-3)Gal(b1-4)GlcNAc(b1-2)Man(a1-3)[Neu5Ac(a2-3)Gal(b1-4)GlcNAc(b1-3)Gal(b1-4)GlcNAc(b1-3)Gal(b1-4)GlcNAc(b1-2)Man(a1-6)]GalNAc
# Procedure, shortened: as §1
# [17] = molecular target: Neu5Ac(a2-3)Gal(b1-4)GlcNAc(b1-6)[Neu5Ac(a2-3)Gal(b1-3)]GalNAc
# Procedure, shortened: as §1
# [18] = molecular target: Neu5Ac(a2-6)Gal(b1-4)GlcNAc(b1-2)Man
# Procedure, shortened: as §1
# [19] = molecular target: Neu5Ac(a2-6)Gal(b1-4)GlcNAc(b1-2)Man(a1-3)[Neu5Ac(a2-6)Gal(b1-4)GlcNAc(b1-2)Man(a1-6)]Man(b1-4)GlcNAc(b1-4)[Fuc(a1-6)]GlcNAc
# Procedure, shortened: as §1
# [20] = molecular target: Neu5Ac(a2-6)GlcNAc(b1-4)GlcNAc
# Procedure, shortened: as §1
# [21] = molecular target: Neu5Ac(a2-8)Neu5Ac(a2-8)Neu5Ac
# Procedure, shortened: as §1
# [22] = molecular target: Neu5Ac9Ac(a2-3)Gal(b1-3)GlcNAc
# Procedure, shortened: as §1
binder,measurement,setting,value
rCnSL-proB (Clitocybe nebularis) (protein) PTFSPIFALLAFLPFGTLASLLPQTQLVFRINPNLPGPNDVFVGYRGTNNVVGAIYERDGIKDTPMNNGADAELGPGSYITDDLFTAQIFASGSAGNNPGTTATVCKIYADGVQWRGAPKGYLPVLYFGNGQAAEQTRQTYLQGLDIPGTAIRFANLAKTPNQGPTAPRQMVVPSGGLQTLLKASCFPANHAALPQVLSYFNVRAALPPGWNIRTGPEFPNWTN,glycan array binding signal (z-score),[1],-0.283
same,glycan array binding signal (z-score),[2],0.549
same,glycan array binding signal (z-score),[3],3.38
same,glycan array binding signal (z-score),[4],-0.308
same,glycan array binding signal (z-score),[5],-0.133
same,glycan array binding signal (z-score),[6],0.742
same,glycan array binding signal (z-score),GlcNAc(b1-3)GalNAc,-0.757
same,glycan array binding signal (z-score),[7],-0.62
same,glycan array binding signal (z-score),[8],-0.668
same,glycan array binding signal (z-score),Kdn(a2-3)Gal(b1-4)Glc,-1.27
same,glycan array binding signal (z-score),MurNAc(b1-4)GlcNAc,-0.477
same,glycan array binding signal (z-score),[9],-0.437
same,glycan array binding signal (z-score),[10],-0.343
same,glycan array binding signal (z-score),[11],3.69
same,glycan array binding signal (z-score),[12],0.146
same,glycan array binding signal (z-score),[13],0.395
same,glycan array binding signal (z-score),[14],-0.555
same,glycan array binding signal (z-score),[15],0.025
same,glycan array binding signal (z-score),[16],4.43
same,glycan array binding signal (z-score),[17],-0.239
same,glycan array binding signal (z-score),[18],0.328
same,glycan array binding signal (z-score),[19],0.037
same,glycan array binding signal (z-score),[20],-0.255
same,glycan array binding signal (z-score),[21],-0.203
same,glycan array binding signal (z-score),[22],-0.873
